TrxR1 substrate = is turned over as a substrate by rat TrxR1. purified TrxR1 substrate turnover, NADPH consumption readout. O89049. Potency, µM (doses to about 114 µM). 0.01% of 390,000 active. AID 588456; also: nearly all actives have a fitted effect of over 50% in size
Target sequence (O89049 whole entry, looked up): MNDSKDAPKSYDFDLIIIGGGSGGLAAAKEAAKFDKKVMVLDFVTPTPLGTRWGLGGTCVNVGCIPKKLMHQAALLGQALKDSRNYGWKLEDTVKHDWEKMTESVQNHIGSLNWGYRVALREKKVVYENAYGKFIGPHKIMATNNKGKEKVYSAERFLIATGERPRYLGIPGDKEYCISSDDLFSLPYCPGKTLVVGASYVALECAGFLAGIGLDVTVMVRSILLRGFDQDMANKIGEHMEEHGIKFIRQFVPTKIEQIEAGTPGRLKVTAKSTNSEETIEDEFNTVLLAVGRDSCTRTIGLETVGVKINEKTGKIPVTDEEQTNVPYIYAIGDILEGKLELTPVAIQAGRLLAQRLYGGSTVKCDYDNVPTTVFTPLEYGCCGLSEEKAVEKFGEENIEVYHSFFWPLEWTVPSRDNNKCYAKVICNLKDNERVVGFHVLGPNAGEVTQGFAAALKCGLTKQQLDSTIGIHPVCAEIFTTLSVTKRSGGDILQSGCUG
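Rat TrxR1, dispensed at 90 nM, was prereduced with 400 uM NADPH (final) for 5 min at ~22 deg C, then incubated with compound 15 min before 400 uM selenite. A first-read NADPH fluorescence drop versus no-compound background flagged substrates.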
Akt phos inh = blocks phosphorylation of Akt; AID 651550; activity change, % for hits at 50 µM; 0.32% of 360,000 active; Neuro2A IGF-stimulated pAkt S473 HTRF, 20 min; stronger effect = lower value; in the data active = activity change below about -80%; inconclusive = mostly about -51% to -80%
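Single-point screen (50 µM final compound) in Neuro2A cells stimulated 20 min with 6 nM IGF at 37 deg C. After lysis, Ser473-phosphorylated Akt read by HTRF (ex 330 nm, em 615/665 nm) as the 665/615 ratio.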
TrxR1 inh = blocks rat thioredoxin reductase 1; O89049; recombinant rTrxR1, NADPH fluorescence consumption, selenite substrate; Potency, µM (highest dose often 114 µM), most hits filed as inhibitors; 1% of 390,000 active; also: nearly all actives have a fitted effect of over 65% in size
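Rat TrxR1 (90 nM in the dispensed reagent) was pre-reduced with 400 uM NADPH for 5 min at room temperature, then incubated with compound for 15 min. After 400 uM selenite was added, NADPH fluorescence (Ex 340/Em 450 nm) was followed for 8 min.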
Pin1 inh = blocks the human prolyl isomerase Pin1. Q13526. Pin1 FP peptide displacement, HiFluor488, 10 min. Potency, µM (titrated, usually from 115 µM), usual class: inhibitors. 0.009% of 390,000 active; active = well fitted inhibition curve with a large enough effect in the polarisation, with a control signal flat, not every such curve was filed as active; inconclusive = small, poorly fitted or top-dose-only effect, or effect the other way, or a change in a side signal; inactive = no such curve, though single readings can be large or run the other way; the % refers to the polarisation
Target sequence (Q13526 whole entry, looked up): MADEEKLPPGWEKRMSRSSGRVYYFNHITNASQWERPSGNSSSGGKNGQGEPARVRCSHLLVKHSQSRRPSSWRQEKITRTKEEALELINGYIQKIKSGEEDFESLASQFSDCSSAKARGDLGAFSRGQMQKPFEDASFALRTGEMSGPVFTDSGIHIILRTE
A-T KAP1 phos = potential ataxia-telangiectasia treatments restoring KAP-1 phosphorylation. F2112 A-T fibroblasts, KAP-1 phosphorylation AlphaLISA; neocarzinostatin DNA damage 30 min before lysis. Potency, µM (top dose mostly 57.5 µM), hits mostly activators. 0.19% of 320,000 active. AID 485349; also: nearly all actives have a fitted effect of over 45% in size
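ATM-like activity read as KAP-1 phosphorylation via AlphaLISA donor/acceptor antibody pairs after lysis and 6 hr at 25C. Cells were ATM-null patient fibroblasts (F2112, hTERT), dosed 60 min, then exposed to the DSB inducer NCS for 30 min.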
N370S GC = inhibits or activates N370S mutant glucocerebrosidase | P04062 | N370S GC spleen homogenate, 4MU-glucoside fluorescence | Potency, µM (doses to about 59.4 µM), hits mostly inhibitors | 0.092% of 330,000 active
A number is an active result; n = inactive; u = inconclusive; x = not tested or not shown; ! = not confirmed by another sample; [ ] = dose if it differs, or a comment. In the library only some 1.4% were active in any assay of this set; here they are far more common. Unless noted, calls follow the shape of the dose curve; as a rule, active = well fitted curve in the direction sought with a large enough effect; inconclusive = small, poorly fitted or top-dose-only effect, or another doubt; inactive = no such curve, though single readings can be large; an effect the other way counts as inactive or inconclusive.

SMILES	TrxR1 substrate	Akt phos inh	TrxR1 inh	Pin1 inh	A-T KAP1 phos	N370S GC
C#CCN1C(=O)C(O)(CC(=O)/C=C/C=C/c2ccccc2)c2ccccc21 (stereo not given)	n	n	28µM	n	n	n
S=Cc1nc2ccccc2[nH]1	n	x	n	x	x	x
CCN1CCc2nc3sc(C(=O)Nc4cccc(Cl)c4C)c(N)c3cc2C1	n	x	n	u	x	x
Clc1ncc(C#Cc2ccccc2)c2ncncc12	n	x	18µM	n	x	x
COCCOC(=O)C1=C(C)NC2=C(C(=O)CC(C)(C)C2)C1c1cccnc1 (stereo not given)	n	-108%	n	n	n	u
CN(C)c1ccc(C(=C2C=CC(=[N+](C)C)C=C2)c2ccc(N(C)C)cc2)cc1	n[0.0914 µM]	x	n	x	x	3.2µM
C[C@H](NC(=O)OC(C)(C)C)C(=O)NCC1CCC(C(=O)N[C@@H](Cc2ccccc2)C(=O)O)CC1 (stereo not given in full)	n	n	n	n	3.5µM	n
COc1cc(CNc2ccc(N3CCCC3)cc2)ccc1OCc1ccccc1F	n	n	10µM	n	n	n
Cc1ccc(-c2csc3ncn(-n4c(C)ccc4C)c(=O)c23)o1	n	n	32µM	n	n	n
O=C1N=C(N2CCOCC2)S/C1=C/c1ccc(-c2ccc(F)cc2)o1	n	n	n	n	n	n
COc1ccc(Nc2oc(COc3ccccc3OC)nc2C#N)cc1	n	n	44.7µM	n	n	n
COc1ccc(N2CCN(C(=O)Cn3cnc4sc(C)c(S(=O)(=O)N5CCCCC5)c4c3=O)CC2)cc1	n	x	n	n	x	x
C/C=C1\COC(C(=O)NCc2ccccc2)(C(F)(F)F)C=C1C=C1CCCCC1 (stereo not given)	n	n	1µM	n	x	n
Cc1ccc2nccc(/C=C/c3ccc(N(C)C)cc3)c2c1	n	x	n	x	x	x
N=c1n(CC(=O)c2ccc([N+](=O)[O-])cc2)c2ccccc2n1Cc1ccccc1	n	n	n	u	n	n
COc1ccccc1C(=O)NCc1ccccc1	n	-106.1%	n	n	n	n
CC(=O)c1ccc(NC(=O)c2ccc3nc(-c4ccco4)c(-c4ccco4)nc3c2)cc1	n	n	2.51µM	19µM	n	n
Cc1cccc(N2C(=O)CC(Sc3nc(C)cc(C)n3)C2=O)c1 (stereo not given)	n	n	u	n	x	n
O=C(Nc1ccccc1SC(=O)c1ccccc1)c1ccccc1	x	n	x	x	x	x
O=C(C[n+]1cccc2cccc(O)c21)c1ccc(Cl)cc1	n	x	n	x	x	x
COc1ccc(Cn2nnnc2C(c2ccc(N(C)C)cc2)N2CCC(C(N)=O)CC2)cc1 (stereo not given)	n	n	7.1µM	n	n	n
CC(=O)c1c(C)[nH]c(C(=O)NCCc2ccccc2)c1C	n	-117%	n	n	n	n
CN(C)c1cccc(-c2cnc(N3CCC(c4ncc[nH]4)CC3)s2)c1	x	x	x	n	x	x
COc1cccc(-n2c(=O)c3sc4ccccc4c3n(CC(=O)NC3CCCCC3)c2=O)c1	n	x	n	n	x	x
O=[N+]([O-])C(/C=C(\Cl)[N+](=O)[O-])=C1N(Cc2ccc(Cl)nc2)CCN1Cc1ccc(Cl)nc1	n	n	1.8µM	u	n	n
SMILES	TrxR1 substrate	Akt phos inh	TrxR1 inh	Pin1 inh	A-T KAP1 phos	N370S GC
O=C1C(=C(I)I)c2ccccc2-c2ccccc21	n	n	0.89µM	x	x	x
CC1CC(C)(C)Nc2ccc(N=O)cc21 (stereo not given)	n	n	0.89µM	n	n	n
CCOC(=O)c1c(NC(=O)/C=C/c2ccc(C)cc2)sc2c1CCCC2	n	x	n	n	x	x
CC(C)(C)c1ccc(-n2nc(C#N)c(Cl)cc2=O)cc1	n	n	16µM	u	n	u
CC(=O)c1ccc(Sc2nnnn2-c2ccccc2)c([N+](=O)[O-])c1	n	n	7.9µM	n	n	n
O=S(=O)(c1ccc2c(c1)OCCO2)C1CCN(S(=O)(=O)c2c(F)cccc2F)CC1	x	x	x	n	x	x
O=S(=O)(c1ccc2c(c1)OCCO2)N1CCN(S(=O)(=O)c2ccc(F)cc2F)CC1	x	x	x	n	x	x
CN(C)CCC(=O)c1ccc2c(c1)OCO2	n	n	0.32µM	n	n	n
C=CCOC(=O)CCCC(=O)NC1CCCCC1	n	-127.7%	n	n	n	n
Cc1cc(N(C)C)cc(C)c1C=O	n	x	u	x	x	x
CCc1c(C(C)S(=O)(=O)c2ccc(C)cc2)[nH]c(=O)n1-c1ccc(C)cc1 (stereo not given)	n	n	u	n	n	n
CCCOc1ccc(/C(O)=C2\C(=O)C(=O)N(CCCN(C)C)C23C(=O)N(C)c2ccccc23)cc1 (stereo not given)	x	x	x	x	n	n
COc1cc(C2SC[C@H]3C(=O)N(c4ccccc4)C(=O)N23)cc(OC)c1OC (stereo not given in full)	n	x	79µM	n	x	x
Clc1ccc([C@H](Cn2ccnc2)OCc2c(Cl)cccc2Cl)c(Cl)c1	x	x	x	x	x	n
O=C1/C(=C/c2cccc([N+](=O)[O-])c2)CCc2ccccc21	n	n	n	n	n	n
O=[N+]([O-])/C(C(=C(Cl)Cl)N1CCN(Cc2ccccc2)CC1)=C1\NCCN1Cc1ccc(Cl)nc1	n	n	n	n	n	n
C#CCOCCOCCOCCNc1nc(N2CCN(C(=O)CCCCCCCCCCNC(=O)[C@H](CCCCN)n3cc(CCCC(=O)O)nn3)CC2)nc(N2CCN(C(=O)CCCCCCCCCCNC(=O)[C@H](CCCN=C(N)N)n3cc(C[C@@H](C)CC)nn3)CC2)n1	n	n	n	n	n	u
O=C(NC(=S)NC1C2CC3CC(C2)CC1C3)c1ccccc1 (stereo not given)	n	n	50µM	n	n	u
Cc1cccc(N2C(=O)CC(Sc3nnc(C)s3)C2=O)c1 (stereo not given)	n	n	20µM	n	n	n
O=C(NC(=S)NNS(=O)(=O)c1ccccc1)c1cccnc1	n	n	25µM	n	n	n
CC(C)OC(=O)CC(=O)c1sc2nc3c(cc2c1N)CN(C)CC3	n	n	20µM	u	n	n
Cc1cnc2ccccc2c1/C=C/c1ccc(N(C)C)cc1	n	x	n	x	x	x
Cc1cc2c(s1)c1cnn(Cc3ccc4ccccc4c3)c(=O)c1n2C	x	x	x	n	x	x
NC(=O)c1cc(N2C(=O)C=CC2=O)ccc1Cl	n	n	1µM	n	n	n
Cn1c(=N)n(CC(=O)c2ccc(Cl)c(Cl)c2)c2ccccc21	n	n	n[2.29 µM]	n	28.2µM	n
O=CNc1ccc(/C=C/c2ccnc3ccccc23)cc1	n	x	n	x	x	x
COc1ccc(/C=C2\CCC(C3CCCC3)C2=O)cc1 (stereo not given)	n	n	n	n	n	n
Cc1ccc(S(=O)(=O)Nc2nc3ccccc3nc2NCc2ccco2)cc1	n	n	8.9µM	u	n	n
CN(C)c1ccc(/C=N/NC(=O)C(O)(c2ccccc2)c2ccccc2)o1	n	n	8.9µM	u	n	n

Source: PubChem (National Center for Advancing Translational Sciences (NCATS))
